The values below come from PubChem BioAssay (Tox21).

Records with an inconclusive call do not appear. The source made the active and inactive calls. Calls follow the shape of the dose curve; as a rule, active = well fitted cell-killing curve with a large enough effect in the repeat runs; inconclusive = weak or mixed curves, or effect the other way; inactive = flat fitted curve, though single readings scatter.

A short description of test [1]: cAMP Responsive Elements (CRE) small molecule antagonists, cell-based qHTS assay: qHTS cell viability counter screen (AID 2060913). Also: nearly all actives have a fitted effect of over 40% in size. Conditions: CRE-bla HEK293T viability, CellTiter-Glo luminescence, 5 h; series mostly up to 92.4 µM. Summed up:
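CRE-bla HEK293T cells were seeded in assay medium with 10% dialyzed FBS, incubated 18 hrs at 37 C, then exposed to compounds plus 0.25 uM final NKH477 for 3 hrs. Viability was read by CellTiter-Glo luminescence after 30 min, in the same wells.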
In general terms: Quantitative high-throughput screening tests each substance at several concentrations.

Test [2] is described as follows: cAMP Responsive Elements (CRE) small molecule agonists, cell-based qHTS assay: qHTS cell viability counter screen (AID 2060914).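 Also: viability read after 3 h of compound exposure; nearly all actives have a fitted effect of over 50% in size.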 Conditions: CRE-bla HEK293T viability, CellTiter-Glo luminescence, 5 h; series mostly up to 92.4 µM. In short, it runs like this:
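Cells are seeded and incubated 18 h, treated with compounds in DMSO for 3 h, read for the bla reporter, then given CellTiter-Glo; luminescence is measured after 30 min at room temperature.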
Potency is read from the fitted curve at half-maximal effect.

`O=C(c1ccc(O)cc1)c1ccc(O)cc1O`: the Potency entry in test [1] and in test [2] was “inactive” in each case.

Regarding `CC(=O)OC1CCCCC1`, the Potency entry in test [1] and in test [2] was “inactive” throughout.

Consider `CN(C)[C@@H]1C(=O)C(C(N)=O)=C(O)[C@@]2(O)C(=O)C3=C(O)c4c(O)cccc4C[C@H]3C[C@@H]12`, for which the Potency entry in test [1] and in test [2] was “inactive” throughout.

On to `COC1CCC=CO1` (stereo unspecified), for which the Potency result in test [1] and in test [2] was “inactive” throughout.

Regarding `CCCCCCCC/C=C\CCCCCCCCOCCO`, the Potency is 79.4 µM (active) in test [1] and 63.1 µM (active) in test [2].

As to `C/C(=C\c1ccc(C(=O)O)cc1)c1ccc2c(c1)C(C)(C)CCC2(C)C`, the Potency entry in test [1] and in test [2] was “inactive” in each case.

As for `N[C@H]1C(O)O[C@H](CO)[C@@H](O)[C@@H]1O` (stereo partly specified), the Potency result in test [1] and in test [2] was “inactive” in each case.

For the compound `OCCOCC#CCOCCO`, the Potency result in test [1] and in test [2] was “inactive” throughout.
